Several values for one entry are separate records, joined by “and”; a condition that tells them apart may be missing. Equal entries are not always repeated. Screen size: about 350,000 compounds; about 31,000 (8.9%) were called active. About 15% were inconclusive and are not listed. The sample holds actives, similar compounds and a random draw of the others, so the mix is not that of the screen. Calls follow the shape of the dose curve; as a rule, active = well fitted inhibition curve with a large enough effect; inconclusive = small, poorly fitted or top-dose-only effect; inactive = no such curve, though single readings can be large or run the other way. Where a structure was tested more than once in an assay, its records may differ in their call.
target: Histone-lysine N-methyltransferase EHMT2 (Homo sapiens) (UniProt Q96KQ7); experiment: qHTS Assay for Inhibitors of Histone Lysine Methyltransferase G9a; details: G9a H3K9 monomethylation, AlphaScreen, 2 h; series mostly up to 59 µM; also: nearly all actives have a fitted effect of over 75% in size
Outline: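 Enzyme 20 nM + cpd, 15 min RT; add b-H3K9 pep 500 nM / SAM 20 uM; 2 h RT; anti-H3K9me1 Ab 0.5 ug/mL + SA donor / anti-rabbit acceptor beads 20 ug/mL each, 10 min; AlphaScreen read.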
% is scaled to controls: 0 for no effect and ±100 for the full control effect; potency is read from the fitted curve at half-maximal effect.

Histone-lysine N-methyltransferase EHMT2 (Homo sapiens), sequence (Q96KQ7 913-1193 limits assumed): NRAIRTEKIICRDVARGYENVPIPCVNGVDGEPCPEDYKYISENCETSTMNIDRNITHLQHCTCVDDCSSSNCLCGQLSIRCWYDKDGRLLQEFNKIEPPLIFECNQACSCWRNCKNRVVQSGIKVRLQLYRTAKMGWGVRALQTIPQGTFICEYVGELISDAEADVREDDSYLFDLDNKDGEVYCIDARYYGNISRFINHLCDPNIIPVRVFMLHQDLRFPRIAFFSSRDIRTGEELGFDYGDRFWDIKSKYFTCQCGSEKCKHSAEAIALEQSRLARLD

Potency, inactive:
COc1cc(/C=N/NC(=O)c2ccc(N3CCCC3=O)cc2)ccc1O
O=C(O)c1ccccc1C(=O)Nc1ccccc1[N+](=O)[O-]
Cn1cc(S(=O)(=O)N2CCCCCC2)cc1C(=O)N1CCN(c2ccc(F)cc2)CC1
Cc1[nH]n(-c2ccccc2)c(=O)c1N=Nc1ccccc1C(=O)N1CCCCC1
COc1ccc(Nc2nnc(C)c3ccccc23)cc1
COc1ccc(CN2CCN(Cc3cn(C)nc3-c3ccccc3)CC2CCO)c(C)c1C (stereo not drawn)
Cc1cc(Cl)ccc1NC(=O)Cc1ccc(NC(=O)N2CCCCc3ccccc32)cc1
COc1cc(OC)c(C(=O)OCC(=O)N2CC(=O)Nc3ccccc32)cc1OC
CC(CN1CCOCC1)c1ccccc1 (stereo not drawn)
O=C(c1cccc(Cl)c1)N1CCN(Cc2ccccc2)CC1
COc1cc2ccccc2cc1C(=O)Nc1ccc(N2CCOCC2)cc1
CCOc1cc(C(=O)NCCc2csc3nc(-c4ccc(C)cc4)nn23)cc(OCC)c1OCC
CCOC(=O)C1CCN(S(=O)(=O)c2ccc3c(c2)N(C(C)=O)CCO3)CC1
Cc1cc(F)ccc1NS(=O)(=O)c1ccc(-n2cccn2)cc1
Cc1cccc(C(CC(=O)NCC2(c3ccccc3)CCCC2)c2ccccc2)c1O (stereo not drawn)
COc1cc(NS(=O)(=O)c2ccc3c(c2)OCC(C(=O)N2CCCC2)O3)cc(OC)c1 (stereo not drawn)
COc1ccc(-c2noc(CSc3nnc(-c4ccccc4)n3-c3ccc(F)cc3)n2)c(OC)c1
O=C(CSc1nnc(-c2ccncc2)n1-c1ccccc1)Nc1ccc(Cl)c(Cl)c1
CN1C(=O)CC(c2ccccc2)C1=O (stereo not drawn)
COc1cccc(CNC(=O)CCCC(=O)Nc2cccc([N+](=O)[O-])c2)c1
O=C(Nc1nnc(S(=O)(=O)N2CCCc3ccccc32)s1)c1cccc(F)c1
CCCCSc1ncnc2c1sc1nc(N3CCOCC3)c3c(c12)CCCC3
O=C(COc1ccccc1)Nc1ccc(C(=O)N2CCCC2)cc1
CCN(CCCNC(=O)CSc1cc(=O)n(C)c2cc(Cl)ccc12)Cc1ccccc1
CCc1nn(CC(=O)Nc2cc(C)cc(C)c2)c(=O)c2cc3sccc3n12
COc1ccc(NC(=O)Cn2c(=O)n(CCC(C)C)c(=O)c3cccnc32)cc1Cl
CCOc1ccc(OCC)c(NC(=O)c2c(C)nn(-c3ccccc3)c2-n2cccc2)c1
COc1ccc(NC(=O)Cn2c(=O)cc(C)c3c(C)nn(-c4cccc(Cl)c4C)c32)cc1OC
O=C(CCNS(=O)(=O)c1ccccc1C(F)(F)F)NCc1ccc2c(c1)OCO2
CC1CCN(c2nc3ccc(C(=O)N4CCN(c5ccccc5)CC4)cc3s2)CC1
Cc1n[nH]c(=O)n1-c1ccc(C(C)C)cc1
COc1ccc(OCc2cn3c(C)cc(C)nc3n2)cc1
Cc1ccc(NC(=O)Cc2ccc(NC(=O)N3CCCCc4ccccc43)cc2)cc1
CCOC(=O)C1CCN(c2nc3c(S(=O)(=O)c4ccc(CC)cc4)nnn3c3ccc(Cl)cc23)CC1
COc1cccc(NC(=O)COc2cc(C)cc3oc(=O)cc(C)c23)c1
COc1ccccc1CNC(=O)C1CCN(S(=O)(=O)c2ccc3c(c2)CC(C)N3C(=O)C2CC2)CC1 (stereo not drawn)
O=C(Cc1c(O)c2ccccc2[nH]c1=O)NCc1ccccc1
Cc1sc2c(c1C)c(=O)n(-c1ccccc1)c(=O)n2CC(=O)NCC1CCCO1 (stereo not drawn)
O=S(=O)(N1CCOCC1)N1CCN(c2ccccc2F)CC1
c1ccc(-n2nc3ccccc3n2)cc1
O=C(COc1ccc(Cl)cc1)Nc1ccc(-c2nc3cc(Cl)ccc3o2)c(O)c1
COc1ccc(C(=O)OCC(=O)N2CC(=O)Nc3ccccc32)cc1Br
Cc1ccccc1CSc1nc(-c2ccccc2)nc2c1Cc1c(CO)cnc(C)c1O2
COc1cccc(C2CC(c3cccs3)=NN2C(=O)CSC2=NCCS2)c1OC (stereo not drawn)
Cc1c(-c2nsc(NC(=O)c3cccc(Cl)c3)n2)nnn1-c1ccccc1C(F)(F)F

Potency, inactive and 12.6 µM (active):
COC(=O)[C@H]1[C@H]2C[C@H]3c4[nH]c5ccccc5c4CCN3C[C@@H]2CC[C@@H]1O

Potency, active:
CCN1CCC2(CC1)N=C(c1ccc(F)cc1)C(=S)N2C(=O)c1ccc(C)cc1 10 µM
CCn1nc(NC(=O)c2ccco2)c2cc3ccc(C)cc3nc21 50.1 µM
O=[N+]([O-])c1ccc(N2CCN(c3ccc(O)cc3)CC2)c(Cl)c1 3.16 µM
Cc1ccc(NCc2n[nH]c(=S)n2-c2ccccc2)cc1Cl 22.4 µM
Cc1nccn1CC(=O)N/N=C/c1ccc(O)c(O)c1 7.08 µM
Brc1ccc(C2CC(c3ccccc3)=Nc3ccccc3N2)cc1 (stereo not drawn) 39.8 µM
Cc1ccccc1-c1n[nH]c(=S)n1/N=C/c1ccc(-c2ccccc2Br)o1 12.6 µM
CN=C1C=C/C(=N/N=c2\ccn(O)cc2C)C=C1C 7.94 µM
Cc1ccc(S(=O)(=O)N2CCCC(C(=O)N3CCN(C)CC3)C2)cc1 (stereo not drawn) 10 µM
Cn1c(=O)c2[nH]c(NCC3CCCO3)nc2n(-c2ccccc2)c1=O (stereo not drawn) 8.91 µM
Cc1ccc(-c2nc(CS(=O)CC(=O)NC3CCCC3)c(C)o2)cc1 (stereo not drawn) 70.8 µM
Cc1ccc(/C=N/NC(=S)NC2CCCCC2)o1 50.1 µM

activity, negative = inhibition, inactive:
O=c1oc(/C=C/c2ccccc2)nc2ccccc12 15% [at 102 µM]
CC(C)C[C@H](NC(=O)C1CC(=O)N(c2ccc3c(c2)OCCO3)C1)C(=O)NC1CCCC1 (stereo partly drawn) 19% [at 102 µM]
O=C(Nc1cccc([N+](=O)[O-])c1)Nn1cnnc1 14.3% [at 102 µM]
CCc1ccc(C(=O)N2CCN(S(=O)(=O)c3sc(C(=O)O)c(C)c3C(=O)O)CC2)cc1 10.3% [at 2.33 µM]
O=C(CN1CCN(c2ccccc2)CC1)Nc1ccc(F)cc1 15.6% [at 102 µM]

From PubChem BioAssay AID504332 (National Center for Advancing Translational Sciences (NCATS), 2011)
